Screening results deposited in PubChem by National Center for Advancing Translational Sciences (NCATS).
KB-V1 cytotox – qHTS assay for MDR1-selective chemotherapeutics: Primary screen using the drug-selected MDR subline cells KB-V1; KB-V1 MDR cells viability, CellTiter-Glo, 72 h; Potency, µM (titrated, usually from 46.1 µM), hits mostly cytotoxic; actives 3.4% (n = 400,000); further: nearly all actives have a fitted effect of over 60% in size
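KB-V1 cells (P-gp-expressing MDR subline of KB-3-1) in phenol-red-free DMEM with 10% FBS were exposed to library compounds over a concentration series for 72 h at 37 degrees C. Viability read by CellTiter-Glo luminescence; concentration-effect curves fitted after normalization.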
MCF10A rerep – A quantitative high throughput screen for small molecules that induce DNA re-replication in MCF 10a normal breast cells. MCF 10A DNA re-replication, Hoechst nuclear intensity, 48 h. Potency, µM (top dose mostly 46.1 µM), most hits filed as activators. actives 2.9% (n = 350,000); further: nearly all actives have a fitted effect of over 50% in size
VP16 counter – VP16 counterscreen qHTS for inhibitors of ROR gamma transcriptional activity; Potency, µM (top dose mostly 53.6 µM), usual class: inhibitors; Drosophila S2 Gal4-VP16 UAS-luciferase, luminescence, 20 h; actives 3.5% (n = 310,000); AID 2546, 2010;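 further: Gal4-VP16 expression switched on by copper sulfate through the metallothionein promoter; nearly all actives have a fitted effect of over 50% in size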
RORgamma inh – qHTS for inhibitors of ROR gamma transcriptional activity | Nuclear receptor ROR-gamma (Mus musculus), P51450 | Drosophila S2 Gal4-RORgamma UAS-luciferase reporter, 20 h | Potency, µM (doses to about 53.6 µM), most hits filed as inhibitors | actives 5.4% (n = 310,000); further: nearly all actives have a fitted effect of over 60% in size
Target sequence (P51450 whole entry, looked up, the tested form may be a part): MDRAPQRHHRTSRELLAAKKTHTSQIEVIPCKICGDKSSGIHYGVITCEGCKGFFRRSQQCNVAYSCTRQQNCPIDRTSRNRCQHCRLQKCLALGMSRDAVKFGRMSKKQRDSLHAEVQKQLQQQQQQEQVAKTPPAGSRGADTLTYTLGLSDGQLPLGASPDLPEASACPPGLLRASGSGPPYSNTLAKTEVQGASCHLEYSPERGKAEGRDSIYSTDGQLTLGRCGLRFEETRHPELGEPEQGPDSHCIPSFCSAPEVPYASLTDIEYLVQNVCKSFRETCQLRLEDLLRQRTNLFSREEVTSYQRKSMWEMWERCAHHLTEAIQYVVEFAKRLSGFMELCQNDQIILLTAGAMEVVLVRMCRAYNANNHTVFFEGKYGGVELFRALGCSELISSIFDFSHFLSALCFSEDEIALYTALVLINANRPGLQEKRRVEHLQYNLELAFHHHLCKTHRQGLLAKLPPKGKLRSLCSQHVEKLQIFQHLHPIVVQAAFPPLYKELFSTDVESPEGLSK
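Using a luciferase readout, inhibitors were identified by reduced reporter activity in Drosophila cells coexpressing a copper-inducible Gal4–ROR gamma fusion and UAS-driven Photinus luciferase, incubated 20 hr after 700 uM copper sulfate.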
KB-3-1 tox – qHTS assay for MDR1-selective chemotherapeutics: Primary screen using the parental adenocarcinoma cell KB-3-1. KB-3-1 viability, CellTiter-Glo ATP luminescence, 72 h. Potency, µM (doses to about 46.1 µM), most hits filed as cytotoxic. actives 1.4% (n = 400,000). AID 1347075, 2019; further: nearly all actives have a fitted effect of over 60% in size
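Cytotoxicity measured as CellTiter-Glo luminescence after 72 h at 37 C. Compound titrations were pinned onto drug-naive KB-3-1 parental adenocarcinoma cells grown in DMEM with 10% FBS, and normalized data fitted to concentration-response curves.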
SW480 rerep – A quantitative high throughput screen for small molecules that induce DNA re-replication in SW480 colon adenocarcinoma cells; SW480 DNA re-replication, Hoechst DNA content imaging, 48 h; Potency, µM (titrated, usually from 46.1 µM), usual class: activators; actives 1.8% (n = 340,000); further: nearly all actives have a fitted effect of over 55% in size
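Readout is total intensity of Hoechst-stained nuclei, excited at 405 nm and collected at 500-530 nm. Compound treatment lasted 48 hr at 37 C in 5% CO2 before staining.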
Numbers stand for hits; i = inactive; ? = inconclusive; nt = no result given; [ ] = remark or other dose. Shown are actives, neighbours in structure and some others; about 10% of the full set was active somewhere. The call rests on the fitted dose curve; in most records, active means well fitted curve in the direction sought with a large enough effect; inconclusive means small, poorly fitted or top-dose-only effect, or another doubt; inactive means no such curve, though single readings can be large; an effect the other way counts as inactive or inconclusive.

SMILES	KB-V1 cytotox	MCF10A rerep	VP16 counter	RORgamma inh	KB-3-1 tox	SW480 rerep
Cc1cccc(-c2n[nH]c(=S)n2/N=C/c2cccs2)c1	i	i	10µM	5µM	i	i
COC(=O)c1ccc(C(NC(=O)OCc2ccccc2)/C(C)=C/[C@@H](C)C(=O)NCc2cccnc2)cc1 (stereo partly drawn)	nt	nt	i	?	nt	nt
COc1ccc(-c2cn3nc(N4CCCC(C(=O)NCc5ccc(Cl)cc5)C4)sc3n2)cc1 (stereo not drawn)	i	nt	nt	nt	?	nt
O=C(Nc1cccc(Cl)c1)Nc1ccc(Br)cc1F	21µM	?	?	i	16µM	?
COc1ccccc1C(=O)NC(=S)N1CCc2ccccc21	i	i	?	?	i	i
CCOC(=O)Cn1c(=O)n(C2CCCCC2)c2nc(-c3c(F)cccc3Cl)nc(C(N)=O)c21	18µM	nt	nt	nt	?	nt
CC(=O)NCCNc1nc2cc(-c3cnn(CCC(C)C)c3)sc2c(=O)n1C	i	nt	nt	nt	i	nt
COc1ccc(-c2cnc(C(O)c3ccc(C(C)(C)C)cc3)[nH]2)cc1 (stereo not drawn)	?	nt	nt	nt	i	nt
Nc1nc(CCl)nc(N(c2ccccc2)c2ccccc2)n1	16µM	?	i	i	?	1.2µM
O=C(Nc1ccn(Cc2c(F)c(F)cc(F)c2F)n1)c1ccc(COc2cc(Cl)ccc2Cl)o1	i	i	i	i	i	i
CCOc1ccc(C2C3=C(CC(C)(C)CC3=O)N(CC(=O)O)C3=C2C(=O)CC(C)(C)C3)cc1OCC	i	0.82µM	i	i	i	i
COc1ccc(C2Nc3ccccc3C(=O)N2Cc2ccccc2)cc1COc1ccccc1F (stereo not drawn)	i	nt	nt	nt	i	nt
CCSc1nc2ccccc2[nH]1	i	i	i	i	i	i
S=C(N/N=C1\CCc2ccccc21)NC1CCCCC1	i	?	5.6µM	1µM	i	i
S=C(Nc1ccccc1Cl)NC1CC2CCCC(C1)N2C1CC1 (stereo not drawn)	i	i	i	11µM	i	i
CS(=O)(=O)c1ccc(CNC(=O)C2(C(F)(F)F)CC(CCCO)CCCO2)cc1 (stereo not drawn)	?	i	i	i	5.8µM	i[9.22 µM]
CCn1cc(/C=C(\NC(=O)c2ccc(OC)c(OC)c2)C(=O)NCCCn2ccnc2)c2ccccc21	i	nt	nt	nt	i	nt
Cc1ccc2[nH]c3c(N4CCN(Cc5ccc6c(c5)OCO6)CC4)ncnc3c2c1	nt	nt	10µM	?	nt	nt
O=C(CC1C(=O)N(c2ccc(F)cc2)C(=O)N1Cc1ccc2c(c1)OCO2)Nc1ccc(Cl)cc1 (stereo not drawn)	i	nt	nt	nt	i	nt
S=c1nc(-c2cc(Cl)cc(Cl)c2)[nH][nH]1	i	i	i	?	i	i
CCn1ncc(C2=NOC(C(=O)Nc3ccc4c(c3)OCO4)C2)c1C (stereo not drawn)	i	i	16µM	i	?	i
O=C(Nc1nccs1)c1c(O)c2c([nH]c1=O)CCCC2	i	i	i	?	i	i
Cn1cccc1C(=O)NC(=O)COC(=O)c1ccc(S(C)(=O)=O)c([N+](=O)[O-])c1	?	5.8µM	nt	nt	?	16.4µM
CC(=O)OCC(=O)[C@]1(O)C(OC(C)=O)CC2C3CCC4=CC(=O)C=C[C@@]4(C)[C@]3(F)C(O)C[C@]21C (stereo partly drawn)	nt	nt	i	i	nt	nt
COc1ccc(/C=N/NC(=O)c2c([N+](=O)[O-])c(C)nn2C)cc1	i	i	i	i	i	?
SMILES	KB-V1 cytotox	MCF10A rerep	VP16 counter	RORgamma inh	KB-3-1 tox	SW480 rerep
CCCCOc1ccc2c(c1)C(=O)c1cc(O)ccc1-2	i	?	?	8.9µM	i	i
COc1ccc(-c2nn3c(-c4cccc(C)c4)nnc3s2)cc1OC	16µM	?	nt	nt	i	?
COc1ccc(OC)c(N(CC(=O)NCc2ccccc2)S(=O)(=O)c2ccccc2)c1	i	nt	nt	nt	i	nt
Cc1ccc(O)c(-c2n[nH]c3c2C(c2ccc(F)cc2)N(Cc2ccco2)C3=O)c1 (stereo not drawn)	i	nt	nt	nt	?	nt
Cc1cc(OCC(=O)NNC(=S)NC(=O)c2ccc(Br)o2)ccc1Cl	i	i	i	7.94µM	i	i
CC[C@]1(c2ccccc2OC)ON(c2ccccc2C(F)(F)F)C1=O	?	?	nt	nt	23.1µM	?
COc1cc(-c2nc(-c3ccc4c(c3)-c3ccccc3S4(=O)=O)c(-c3ccccc3)[nH]2)cc(OC)c1O	?	?	4.5µM	?	?	i
CCN(CCCn1c(=S)[nH]c2ccc(N3CCOCC3)cc2c1=O)c1ccccc1	?	18µM	?	4µM	i	?
Cc1ccccc1CSCCNC(=S)Nc1ccccc1	?	i	7.1µM	2.2µM	?	i
Cc1ccc2[nH]c(-c3ccccc3)cc(=O)c2c1	?	?	?	?	0.291µM	?
CCn1c(SCC(N)=O)nnc1-c1cc2c(C)nn(-c3ccccc3)c2s1	13µM	i	i	i	i	i
CCC(C)NC(=O)CSc1nc2ccc(N3CCOCC3)cc2c(=O)n1CCc1ccccc1 (stereo not drawn)	nt	nt	?	7.9µM	nt	nt
Cc1ccc(-c2noc(CN(C(=O)C(c3ccccc3)c3ccccc3)C(C)C)n2)cc1	8.2µM	i	?	?	?	?
COc1ccc(Oc2ncc3nc(CCc4ccccc4)c(=O)n(C4CC4)c3n2)cc1	nt	nt	i	i	nt	nt
COC(=O)CSc1nnc2n1C(C)(C)Cc1ccccc1-2	i	i	i	i	i	i
Nc1ncnc2c1nc(Cl)n2[C@@H]1O[C@H](CO)[C@@H](O)[C@@H]1O	i	nt	nt	nt	?	nt
C=CCNC(=S)NNC(=O)c1cccn(Cc2ccc(Cl)cc2Cl)c1=O	23µM	i	i	i	i	i
COc1ccccc1-c1cc(C(F)(F)F)nc(S(C)(=O)=O)n1	?	4.11µM	7.08µM	3.98µM	?	?
COc1ccc(C(C)NC(=O)c2cccc([N+](=O)[O-])c2)cc1OC (stereo not drawn)	16µM	i	i	i	i	i
CCC1=C2CC[C@H]3C(=O)N(CC)C(=O)[C@H]3[C@H]2[C@@]2(Cc3ccccc3)C(=O)N(CCOC)C(=O)N2C1=O	nt	nt	i	i	nt	nt
CCc1cc(=O)oc2c(C)c3c(cc12)CN(CCc1ccccc1OC)CO3	i	nt	nt	nt	i	nt
Cc1c(CNC(C)CCc2ccccc2)c(C(=O)O)c(C)n1Cc1ccc(F)cc1 (stereo not drawn)	i	nt	nt	nt	i	nt
O=C(CNc1ccc2c(c1)OCO2)N/N=C\c1cn(Cc2ccc(F)cc2)c2ccccc12	nt	20.6µM	10µM	?	nt	i
Cc1ccc(C)c(NC(=S)NC(C)C(c2cccs2)N2CCOCC2)c1 (stereo not drawn)	i	i	11µM	5µM	i	?
